# POLK inh: blocks human DNA polymerase kappa activity | Q9UBT6 | purified Pol kappa, fluorescent DNA synthesis assay, 10 min | Potency, µM (doses to about 107 µM), without a hit: top-dose activity, negative = inhibition, most hits filed as inhibitors | 0.53% of 400,000 active; also: % is scaled to controls: 0 for no effect and ±100 for the full control effect
#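 Pol kappa 10 nM + cpd, 15 min RT; start w/ substrate 50 nM final; fluorescence kinetic read, 0 and 10 min. Neg ctrl: buffer, no enzyme.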
# Pol iota inh: inhibitors of human DNA polymerase iota. Q9UNA4. Pol iota fluorescent replication assay, 10 min. Potency, µM (doses to about 115 µM), for inactives: at the top dose activity, negative = inhibition, most hits filed as inhibitors. 1% of 390,000 active
#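 Pol iota at 10 nM preincubated 15 min with compounds at room temperature; reaction started with fluorescent substrate, 50 nM final. Fluorescence read kinetically at 0 and 10 min; buffer-only wells as negative control.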
# POLB inh: DNA polymerase beta (human) inhibition | Pol beta primer extension/strand displacement, fluorescence kinetic | P06746 | 1.3% of 340,000 active | Potency, µM (series often up to 114 µM), for inactives: top-dose activity change, negative = inhibition, most hits filed as inhibitors; also: % is scaled to controls: 0 for no effect and ±100 for the full control effect
#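 Kinetic readout of DNA synthesis with strand displacement by Pol beta. Compound and 10 nM enzyme sit 15 min at room temperature; 50 nM substrate starts the reaction, read immediately and at 10 min.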
# L3MBTL1 inh: inhibitors of human L3MBTL1. Q9Y468. 0.66% of 230,000 active. Potency, µM (doses to about 57.1 µM), without a hit: at the top dose activity, negative = inhibition, actives largely listed as inhibitors. AlphaScreen L3MBTL1–H3K9me1 peptide binding; also: % is scaled to controls: 0 for no effect and ±100 for the full control effect; nearly all actives have a fitted effect of over 60% in size
#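 L3MBTL1 (50 nM) pre-complexed 30 min with biotinylated H3(1-15)K9me1 peptide (75 nM), then compounds added for 30 min at room temperature; AlphaScreen streptavidin donor/nickel chelate acceptor beads (10 ug/mL final) read after 30 min dark incubation.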
# POLH inh: blocks human DNA polymerase eta activity; 1.2% of 390,000 active; recombinant Pol eta, fluorescent DNA replication assay; Potency, µM (titrated, usually from 114 µM), for the others: at the top dose activity change, negative = inhibition, usual class: inhibitors; also: % is scaled to controls: 0 for no effect and ±100 for the full control effect
#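 Pol eta (10 nM) was preincubated with compounds for 15 min at room temperature, after which fluorescent replication substrate (50 nM final) was added to start the reaction. Fluorescence was read kinetically at 0 and 10 min.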
# Numbers without * were called inactive; ? = inconclusive; . = no result shown; ! = a repeat was not active; [ ] = dose if it differs, or a comment. Rows were chosen to be rich in hits. Some 2.4% of all compounds tested hit in one or more screens of this group. Calls follow the shape of the dose curve; as a rule, active = well fitted curve in the direction sought with a large enough effect; inconclusive = small, poorly fitted or top-dose-only effect, or another doubt; inactive = no such curve, though single readings can be large; an effect the other way counts as inactive or inconclusive. Potency is read from the fitted curve at half-maximal effect.
SMILES,POLK inh,Pol iota inh,POLB inh,L3MBTL1 inh,POLH inh
O=C(O)/C=C/C(=O)c1ccc(O)cc1,-19%,18µM*,0%,0%,3%
Cc1noc(C)c1C(=O)OCC(=O)Nc1ncc(Cl)c(C)c1Cl,-18%,?,.,?,20µM*
COCCNc1nc(-c2ccccc2CN(C)C)nc2ccccc12,-6%[60.1 µM],.,.,.,.
C[C@H](CO)N1C[C@H](C)[C@H](CN(C)Cc2ccncc2)Oc2ncc(Br)cc2C1=O,.,.,.,.,-19%
CCOC(=O)/C=C1\SCC(=O)N1CC(=O)c1ccc[nH]1,?,?,20µM*,?,?
Cc1cc(C(=O)CSc2nnc(-c3ccco3)o2)c(C)n1C,?,35µM*,.,?,-6%
O=C(Cc1ccc(S(=O)(=O)N2CCOCC2)s1)N1CCN(c2cccc(C(F)(F)F)c2)CC1,3%,1%,0%,.,-21%
Cc1ccc(NC(=O)CN2C(=O)C(c3ccc(C(C)(C)C)cc3)=NC2(C)C)cc1,-6%,24%,38%,.,-8%
O=C(O)c1cccc(N2C(=O)C3CC=CCC3C2=O)c1 (configuration not stated),-3%,1%,-1%,?,13%
O=C(C[n+]1c(Cl)ccc2ccccc21)c1ccc2ccccc2c1,-15%,10%,.,.,.
CC(C)C[C@H](NC(=O)[C@H](CC(C)C)NC(=O)[C@H](Cc1ccccc1)NC(=O)[C@@H](N)CO)C(=O)N[C@@H](CCCNC(=N)N)C(=O)N[C@@H](CC(N)=O)C(=O)N1CCC[C@H]1C(=O)N[C@@H](CC(N)=O)C(=O)N[C@@H](CC(=O)O)C(=O)N[C@@H](CCCCN)C(=O)N[C@@H](Cc1ccc(O)cc1)C(=O)N[C@@H](CCC(=O)O)C(=O)N1CCC[C@H]1C(=O)N[C@@H](Cc1ccccc1)C(=O)O,13%[60.1 µM],.,.,.,.
CCOP(=O)(OCC)C(C#N)=C1SCN(c2ccccc2)CS1,-15%,?,.,.,40µM*
O=C(O)c1cccc2cc(-c3ccccc3)oc(=O)c12,-4%[60.1 µM],24%,8%,.,-21%
CCOc1ccc(-c2nnc3ccc(SCC(=O)NCc4ccco4)nn23)cc1,-7%,?,25µM*,-2%,?
COC/C=C/C1=CC2=CC(=O)C(C)(OC(=O)c3cnc4ccccc4n3)C(=O)C2=CN1c1ccc(CO)cc1 (configuration not stated),.,.,1.8µM*,3.2µM*,.
COc1ccc(CNC(=O)CCc2c(C)c3cc4c(C)c(C)oc4cc3oc2=O)cc1,-6%,13%,22µM*,.,-24%
CCOC(=O)c1ccc(NC(=O)c2ccccc2[N+](=O)[O-])cc1,0%,14%,8%,8%,-19%
CC(C)C(=O)N1CCN(CCN2C(=O)c3cccc4cccc(c34)C2=O)CC1,4%[60.1 µM],13%,89µM*,.,-22%
O=C1/C(=C/c2ccco2)CCc2ccccc21,-6%,30%,?,?,-21%
O=C(O)CCC/C=C\C[C@@H]1C(/C=C/[C@@H](O)COc2cccc(C(F)(F)F)c2)[C@@H](O)C[C@@H]1O (some centres not stated),0%[19.4 µM],.,.,.,.
CCn1c2ccccc2c2cc(/C=N/n3cn[nH]c3=S)ccc21,-13%,-3%,19%,-4%,-1%
COC(=O)c1ccc(NC(=O)CSc2nc(=O)n(Cc3ccco3)c3c2CCC3)cc1,-15%[60.1 µM],-3%,-1%,.,-8%
N=C(N)SCCc1ccc(OCc2ccc([N+](=O)[O-])cc2)cc1,-1%[19.4 µM],.,.,.,.
CCCCN1/C(=C/c2ccc3ccccc3[n+]2CC)Sc2ccccc21,-40%,5%,50µM*,-19%,-23%
O=S(=O)(NCCc1ccccc1)c1ccccc1Br,-1%,0%,.,.,.
SMILES,POLK inh,Pol iota inh,POLB inh,L3MBTL1 inh,POLH inh
CSc1nnc(-c2ccccc2)c(-c2ccccc2)n1,-17%,-12%,11%,1%,-19%
CC1=C(C(=O)Nc2ccccc2C)C(c2ccccn2)n2ncnc2N1 (configuration not stated),-2%[60.1 µM],44%,-4%,.,-12%
CCc1ccc(NC(=O)NNC(=O)c2cc3ccccc3cc2O)cc1,?,?,?,.,-23%
COC(=O)CSc1nc(-c2ccccc2)cc(-c2ccco2)c1C#N,-29%,38%,28µM*,?,0%
Cc1cc(C(=O)COc2cccc3cccnc23)c(C)n1C,-12%,8%,11µM*,11µM*,?
CCC1C/C(=C/c2ccco2)C(=O)/C(=C/c2ccco2)C1 (configuration not stated),.,.,?,32µM*,.
CSc1ccc(Cc2ccc(Cl)cc2Cl)nn1,-3%,4%,19%,7%,4%
CCOc1ccc(NC(=O)CSc2nnc3c(n2)[nH]c2ccc(S(=O)(=O)N4CCCCC4)cc23)cc1,-37%,-15%,.,.,.
Cc1cc(NC(=O)CN2C(=O)S/C(=C\c3ccccc3)C2=O)no1,8%,17%,29%,?,-3%
CC(=O)c1ccc2c3c(cccc13)C(=O)N(CCc1ccccc1)C2=O,?,?,32µM*,-28%,28µM*
Cc1ccc(-c2ccc(CCC(=O)O)n2NC(=O)c2cccs2)cc1,-1%,6%,22%,40µM*,4%
Cc1cc2nc3ccc(N(C)C)cc3nc2cc1N,?,6.3µM*,.,.,?
CC(C)CSC1=NSC2=NC(=O)/C(=C\c3cccs3)C(=N)N12,-25%,75%,1%,-3%,?
CCCSCCCNC(=O)c1ccc(Cn2c(=O)c3cccn3c3cccnc32)cc1,-6%,8%,-2%,.,-9%
CC(=O)c1cccc(S(=O)(=O)N2CCC(C(=O)OC3CCOC3=O)CC2)c1 (configuration not stated),-23%,?,.,-10%,45µM*
COc1ccc(NC(=O)COC(=O)c2cc3c(s2)CCC3)cc1,?,32µM*,.,?,45µM*
CN1C(C(=O)Nc2ccccn2)=C(O)c2sc(Cl)cc2S1(=O)=O,-10%,79µM*,?,.,0%
CCc1ccc(NC(=O)Cn2ccn(-c3ccc(OC)cc3)c(=O)c2=O)cc1,-11%,11%,32µM*,.,-6%
C#CCOCCOCCOCCNc1nc(N2CCN(C(=O)CCCCCCCCCCNC(=O)[C@H](CCCCN)n3cc(C[C@@H](C)CC)nn3)CC2)nc(N2CCN(C(=O)CCCCCCCCCCNC(=O)[C@@H]([C@H](C)O)n3cc(C)nn3)CC2)n1,3%,24%,.,-9%,79µM*
COc1cccc(NC(=O)CSc2ncc(S(=O)(=O)c3ccc(C)c(C)c3)c(=O)[nH]2)c1,4%,-11%,49%,.,-1%
CCOc1ccc(-c2nnc(SCc3nc4ccccc4[nH]3)n2N)cc1,0%,?,50µM*,.,-6%
Cc1nc2c(C(=O)N(C)Cc3ccccc3)c[nH]n2c(=O)c1Cc1ccc(Cl)cc1,89µM*,50µM*,?,.,-11%
CCNc1nc(C#N)nc2c1ncn2-c1cc(F)cc(F)c1,8%,23%,.,18%,-2%
CCN(CC)S(=O)(=O)c1ccc(N=Nc2c(C)[nH]n(C(N)=S)c2=O)cc1,-3%,24%,40µM*,19%,7%
Fc1ccc(C2CC(c3ccc(F)cc3)n3ncnc3N2)cc1 (configuration not stated),2%,0%,1%,2%,-11%
Cc1cc(C)n(CCc2nc(-c3ccc(C)o3)cs2)n1,-23%,?,50µM*,.,16µM*
COc1cc(C(c2c(C)[nH][nH]c2=O)c2c(C)[nH][nH]c2=O)ccc1OS(=O)(=O)c1ccccc1,-20%,10µM*,-11%,.,-4%
